Data as given in PMC5540273 (PLoS ONE, 2017).

Columns and labels:
Conditions in all cases: concentration: 1 μM, replicates: in singlicate; n = 1
[1] = test system: MAPKAPK5
[2] = test system: MARK1
[3] = test system: MARK2
[4] = test system: MARK3
[5] = test system: MARK4
[6] = test system: MAST1
[7] = test system: T1, MEK1
T1 construct: gene MAP2K1

[8] = test system: T2, MEK2
T2 construct: gene MAP2K2

[9] = test system: T3, MEK3
T3 construct: gene MAP2K3

[10] = test system: T4, MEK4
T4 construct: gene MAP2K4
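Also: KINOMEscan kinase panel screen.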

## Cn1cc(-c2ccc3c(c2)CCN3C(=O)Cc2cc(F)cc(C(F)(F)F)c2)c2c(N)ncnc21 [GSK2635225]
[1]
  %Inh: 0%
[2]
  %Inh: 0%
[3]
  %Inh: 9%
[4]
  %Inh: 0%
[5]
  %Inh: 2%
[6]
  %Inh: 0%
[7]
  %Inh: 0%
[8]
  %Inh: 0%
[9]
  %Inh: 0%
[10]
  %Inh: 29%

## O=C(Nc1n[nH]c2nc(-c3ccccc3)ccc12)C1CC1 [SB-708999]
[1]
  %Inh: 0%
[2]
  %Inh: 0%
[3]
  %Inh: 0%
[4]
  %Inh: 0%
[5]
  %Inh: 8%
[6]
  %Inh: 22%
[7]
  %Inh: 6%
[8]
  %Inh: 0%
[9]
  %Inh: 0%
[10]
  %Inh: 0%

## COc1cccc(-c2nc(-c3ccccc3)[nH]c2-c2ccncc2)c1 [SB-610250]
[1]
  %Inh: 0%
[2]
  %Inh: 0%
[3]
  %Inh: 0%
[4]
  %Inh: 0%
[5]
  %Inh: 0%
[6]
  %Inh: 22%
[7]
  %Inh: 0%
[8]
  %Inh: 0%
[9]
  %Inh: 0%
[10]
  %Inh: 0%

## COC(=O)Nc1nc2ccc(Oc3ccc(NC(=O)Nc4cc(C(F)(F)F)ccc4F)cc3)cc2[nH]1.Cl [GW654607]
[1]
  %Inh: 0%
[2]
  %Inh: 0%
[3]
  %Inh: 0%
[4]
  %Inh: 0%
[5]
  %Inh: 0%
[6]
  %Inh: 0%
[7]
  %Inh: 0%
[8]
  %Inh: 0%
[9]
  %Inh: 0%
[10]
  %Inh: 15%

## Cc1ccc(O)cc1Nc1ccnc2ccc(C(C)(C)C)cc12 [GW856805]
[1]
  %Inh: 0%
[2]
  %Inh: 36%
[3]
  %Inh: 20%
[4]
  %Inh: 21%
[5]
  %Inh: 37%
[6]
  %Inh: 69%
[7]
  %Inh: 17%
[8]
  %Inh: 21%
[9]
  %Inh: 67%
[10]
  %Inh: 42%

## Cc1cc(-c2ccnc(Nc3cccc(C#N)c3)n2)cc(C)c1O [GSK1440913]
[1]
  %Inh: 0%
[2]
  %Inh: 0%
[3]
  %Inh: 0%
[4]
  %Inh: 0%
[5]
  %Inh: 0%
[6]
  %Inh: 0%
[7]
  %Inh: 0%
[8]
  %Inh: 0%
[9]
  %Inh: 89%
[10]
  %Inh: 40%

## CCNC(=O)/C=C/c1n[nH]c2cc(Sc3ccccc3C(=O)NC)ccc12
[1]
  %Inh: 18%
[2]
  %Inh: 0%
[3]
  %Inh: 34%
[4]
  %Inh: 0%
[5]
  %Inh: 3%
[6]
  %Inh: 0%
[7]
  %Inh: 17%
[8]
  %Inh: 18%
[9]
  %Inh: 14%
[10]
  %Inh: 0%

## CSc1ccc(NC2=C(c3ccc(Cl)cc3)C(=O)NC2=O)cc1 [SB-317658]
[1]
  %Inh: 0%
[2]
  %Inh: 3%
[3]
  %Inh: 0%
[4]
  %Inh: 28%
[5]
  %Inh: 21%
[6]
  %Inh: 23%
[7]
  %Inh: 3%
[8]
  %Inh: 6%
[9]
  %Inh: 0%
[10]
  %Inh: 0%

## O=C1NC(=O)C(c2ccccc2Cl)=C1Nc1cccc(Cl)c1 [SB-342409]
[1]
  %Inh: 0%
[2]
  %Inh: 0%
[3]
  %Inh: 0%
[4]
  %Inh: 2%
[5]
  %Inh: 0%
[6]
  %Inh: 0%
[7]
  %Inh: 2%
[8]
  %Inh: 5%
[9]
  %Inh: 0%
[10]
  %Inh: 0%

## COC(=O)Nc1nc2ccc(Oc3ccc(CC(=O)Nc4cc(C(F)(F)F)ccc4F)cc3)cc2[nH]1 [GW680903]
[1]
  %Inh: 0%
[2]
  %Inh: 0%
[3]
  %Inh: 100%
[4]
  %Inh: 5%
[5]
  %Inh: 0%
[6]
  %Inh: 0%
[7]
  %Inh: 0%
[8]
  %Inh: 0%
[9]
  %Inh: 0%
[10]
  %Inh: 29%

## O=C(Nc1n[nH]c2cc(-c3cccs3)ccc12)C1CC1 [SB-731284]
[1]
  %Inh: 4%
[2]
  %Inh: 47%
[3]
  %Inh: 21%
[4]
  %Inh: 0%
[5]
  %Inh: 35%
[6]
  %Inh: 6%
[7]
  %Inh: 47%
[8]
  %Inh: 24%
[9]
  %Inh: 51%
[10]
  %Inh: 46%

## Nc1ncc(-c2ccc3nccc(-c4ccncc4)c3c2)cc1S(=O)(=O)N1CCCCC1 [GSK1693850]
[1]
  %Inh: 0%
[2]
  %Inh: 0%
[3]
  %Inh: 15%
[4]
  %Inh: 0%
[5]
  %Inh: 0%
[6]
  %Inh: 0%
[7]
  %Inh: 0%
[8]
  %Inh: 0%
[9]
  %Inh: 13%
[10]
  %Inh: 33%

## COc1ccc(C)c(Nc2ccnc(Nc3ccc(-c4cnc[nH]4)cc3)n2)c1.Cl [GW784041]
[1]
  %Inh: 0%
[2]
  %Inh: 9%
[3]
  %Inh: 0%
[4]
  %Inh: 14%
[5]
  %Inh: 24%
[6]
  %Inh: 0%
[7]
  %Inh: 31%
[8]
  %Inh: 55%
[9]
  %Inh: 0%
[10]
  %Inh: 0%

## NCCC(NC(=O)c1cc(Br)c(-c2ccnc3[nH]ccc23)s1)c1ccccc1.O=C(O)C(F)(F)F.O=C(O)C(F)(F)F (stereo not drawn) [GSK1307810]
[1]
  %Inh: 0%
[2]
  %Inh: 7%
[3]
  %Inh: 26%
[4]
  %Inh: 0%
[5]
  %Inh: 11%
[6]
  %Inh: 15%
[7]
  %Inh: 0%
[8]
  %Inh: 0%
[9]
  %Inh: 93.7%
[10]
  %Inh: 52%

## Cl.O=C(Nc1ccc(Oc2ccc3[nH]c(NC(=O)c4ccco4)nc3c2)cc1)Nc1cc(C(F)(F)F)ccc1F [GW683134]
[1]
  %Inh: 0%
[2]
  %Inh: 0%
[3]
  %Inh: 0%
[4]
  %Inh: 0%
[5]
  %Inh: 6%
[6]
  %Inh: 8%
[7]
  %Inh: 0%
[8]
  %Inh: 0%
[9]
  %Inh: 0%
[10]
  %Inh: 10%
